Test results published in article PMC5700166.

Experiments:
Assay in all cases: protein-binding microarray (PBM); PBM: ~300 nM protein, 6 mM HEPES pH 7.8, 80 mM KCl, 0.5 mM EDTA, 0.5 mM EGTA, 6% glycerol, 35 ng/ul poly-dIdC, 1% milk, 1 h, room temperature; Ap Aiptasia and Nv Nematostella (sea anemones) / Co Capsaspora / Aq Amphimedon (sponge) / Dm Drosophila / Hu human; RHD is the Rel homology domain; high values mean tight binding
Settings in all cases: dsDNA, one strand shown
GST-Ap-NF-kB RHD = molecular target: T1, GST-Ap-NF-kB RHD (Exaiptasia pallida (Aiptasia), UniProt A0A913YAJ5 2-422)
T1 sequence: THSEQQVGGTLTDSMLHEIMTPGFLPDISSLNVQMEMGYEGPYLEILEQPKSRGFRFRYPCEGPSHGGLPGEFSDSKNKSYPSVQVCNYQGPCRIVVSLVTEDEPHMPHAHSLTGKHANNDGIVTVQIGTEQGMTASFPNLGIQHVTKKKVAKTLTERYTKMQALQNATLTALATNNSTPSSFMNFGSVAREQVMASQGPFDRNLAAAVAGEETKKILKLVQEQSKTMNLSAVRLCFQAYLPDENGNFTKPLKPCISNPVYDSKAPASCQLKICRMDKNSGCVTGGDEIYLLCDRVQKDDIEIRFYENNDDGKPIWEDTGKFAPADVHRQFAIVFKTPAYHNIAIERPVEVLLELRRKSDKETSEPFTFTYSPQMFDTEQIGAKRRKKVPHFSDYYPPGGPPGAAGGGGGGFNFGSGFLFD

[1] = molecular target: T2, GST-Nv-NF-kB (Cys allele) (Nematostella vectensis, UniProt E5G601 2-411)
T2 sequence: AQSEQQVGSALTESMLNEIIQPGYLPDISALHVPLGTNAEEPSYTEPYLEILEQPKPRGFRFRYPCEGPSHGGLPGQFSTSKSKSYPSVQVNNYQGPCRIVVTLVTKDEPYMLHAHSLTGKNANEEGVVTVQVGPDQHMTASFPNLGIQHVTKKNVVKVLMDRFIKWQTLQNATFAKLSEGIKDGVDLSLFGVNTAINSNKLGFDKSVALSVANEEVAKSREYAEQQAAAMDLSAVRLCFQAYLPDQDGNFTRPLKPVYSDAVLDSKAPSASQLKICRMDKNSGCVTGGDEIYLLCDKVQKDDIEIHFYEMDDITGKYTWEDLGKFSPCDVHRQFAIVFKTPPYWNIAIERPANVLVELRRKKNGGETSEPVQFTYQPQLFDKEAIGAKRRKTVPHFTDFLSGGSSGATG

GST-Co-NF-kB = molecular target: T3, GST-Co-NF-kB (Capsaspora owczarzaki, UniProt F1ARL5 200-546)
T3 sequence: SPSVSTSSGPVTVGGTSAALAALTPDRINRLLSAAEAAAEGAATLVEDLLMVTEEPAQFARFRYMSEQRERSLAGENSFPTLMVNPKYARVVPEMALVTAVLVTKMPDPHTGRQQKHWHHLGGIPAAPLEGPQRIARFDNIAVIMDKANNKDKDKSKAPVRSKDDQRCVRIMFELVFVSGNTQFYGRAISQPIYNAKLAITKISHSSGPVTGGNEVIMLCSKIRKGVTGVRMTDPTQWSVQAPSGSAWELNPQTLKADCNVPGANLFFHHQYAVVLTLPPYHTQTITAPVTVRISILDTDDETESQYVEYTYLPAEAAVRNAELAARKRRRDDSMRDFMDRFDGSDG

GST-Dm-Relish = molecular target: T4, GST-Dm-Relish (Drosophila melanogaster, UniProt Q94527 99-473)
T4 sequence: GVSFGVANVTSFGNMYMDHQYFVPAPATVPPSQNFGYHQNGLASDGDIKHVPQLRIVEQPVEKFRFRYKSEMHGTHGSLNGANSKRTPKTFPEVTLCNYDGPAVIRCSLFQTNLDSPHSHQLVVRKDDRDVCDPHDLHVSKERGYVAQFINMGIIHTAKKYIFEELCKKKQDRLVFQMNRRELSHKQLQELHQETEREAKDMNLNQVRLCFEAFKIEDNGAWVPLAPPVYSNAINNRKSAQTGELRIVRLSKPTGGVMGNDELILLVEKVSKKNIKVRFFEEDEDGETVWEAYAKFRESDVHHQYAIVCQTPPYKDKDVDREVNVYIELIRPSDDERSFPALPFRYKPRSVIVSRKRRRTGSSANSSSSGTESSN

GST-Aq-NF-kB = molecular target: T5, GST-Aq-NF-kB (Amphimedon queenslandica, UniProt A9Y5G7 2-389)
T5 sequence: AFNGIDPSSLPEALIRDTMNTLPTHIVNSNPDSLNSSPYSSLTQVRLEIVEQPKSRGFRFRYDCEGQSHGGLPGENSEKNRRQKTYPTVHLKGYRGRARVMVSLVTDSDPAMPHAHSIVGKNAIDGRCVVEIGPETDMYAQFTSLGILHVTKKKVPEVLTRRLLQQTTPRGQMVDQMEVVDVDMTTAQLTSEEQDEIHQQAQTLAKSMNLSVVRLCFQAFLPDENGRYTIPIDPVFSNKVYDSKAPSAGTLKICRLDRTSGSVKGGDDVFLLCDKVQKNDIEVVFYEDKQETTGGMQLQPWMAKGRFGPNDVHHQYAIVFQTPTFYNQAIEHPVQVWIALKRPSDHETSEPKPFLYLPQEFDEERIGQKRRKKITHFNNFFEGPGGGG

Row | Sequence | binding signal (GST-Ap-NF-kB RHD) [z-score] | binding signal [1] [z-score] | binding signal (GST-Co-NF-kB) [z-score] | binding signal (GST-Dm-Relish) [z-score] | binding signal (GST-Aq-NF-kB) [z-score]
1 | CCGATTAACATCAAAAAACCCACTGATGTTAATCGGGTCTTGATTCGCTTGACGCTGCTG | 2.65 | 2.49 | 1.66 | 5.49 | 3.61
2 | CCGATTAACATCACATATTTCCCTGATGTTAATCGGGTCTTGATTCGCTTGACGCTGCTG | 3.32 | 4.97 | 4.94 | 1.93 | 5.18
3 | CCGATTAACATCAAATTCCCAGCTGATGTTAATCGGGTCTTGATTCGCTTGACGCTGCTG | 1.68 | 3.6 | 3.28 | 3.73 | 2.48
4 | CCGATTAACATCAGGGGAGTTAATGATGTTAATCGGGTCTTGATTCGCTTGACGCTGCTG | 4.13 | 4.06 | 3.34 | 3.14 | 3.63
5 | CCGATTAACATCAAGGGAAACCCTGATGTTAATCGGGTCTTGATTCGCTTGACGCTGCTG | 4.71 | 5.3 | 2.82 | 7.64 | 5.8
6 | CCGATTAACATCAGGATAATCCCTGATGTTAATCGGGTCTTGATTCGCTTGACGCTGCTG | 4.74 | 3.01 | 1.51 | 2.88 | 5.24
7 | CCGATTAACATCAACTCCCCCCCTGATGTTAATCGGGTCTTGATTCGCTTGACGCTGCTG | 6.64 | 4.56 | 7.71 | 5.06 | 5.08
8 | CCGATTAACATCAGGGAATTCGATGATGTTAATCGGGTCTTGATTCGCTTGACGCTGCTG | 3.01 | 3.99 | 2.25 | 1.66 | 3.01
9 | CCGATTAACATCAGGGGTAAAACTGATGTTAATCGGGTCTTGATTCGCTTGACGCTGCTG | 2.3 | 1.97 | 6.26 | 1.85 | 2.73
10 | CCGATTAACATCAGGGGGTAATATGATGTTAATCGGGTCTTGATTCGCTTGACGCTGCTG | 4.99 | 4.47 | 6.77 | 2.66 | 4.45
11 | CCGATTAACATCACCAAAACCCCTGATGTTAATCGGGTCTTGATTCGCTTGACGCTGCTG | 4.76 | 3.55 | 1.32 | 6.02 | 3.55
12 | CCGATTAACATCAGGGAAAACCATGATGTTAATCGGGTCTTGATTCGCTTGACGCTGCTG | 3.89 | 5.15 | 4.31 | 5.57 | 5.29
13 | CCGATTAACATCAGAATAACCCCTGATGTTAATCGGGTCTTGATTCGCTTGACGCTGCTG | 5.37 | 3.87 | 1.66 | 3.29 | 4.42
14 | CCGATTAACATCAGGGAATTCCATGATGTTAATCGGGTCTTGATTCGCTTGACGCTGCTG | 5.46 | 6.55 | 3.71 | 7.15 | 6.68
